The target of assay [1] is Death-associated protein kinase 1 (Homo sapiens) (UniProt P53355). The note with it: at 1 µM.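 Further: each value is a mean inhibition figure.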
Assay [2] deals with T1, Serine/threonine-protein kinase DCLK2 (Homo sapiens) (UniProt Q8N568).
T1 sequence (whole entry): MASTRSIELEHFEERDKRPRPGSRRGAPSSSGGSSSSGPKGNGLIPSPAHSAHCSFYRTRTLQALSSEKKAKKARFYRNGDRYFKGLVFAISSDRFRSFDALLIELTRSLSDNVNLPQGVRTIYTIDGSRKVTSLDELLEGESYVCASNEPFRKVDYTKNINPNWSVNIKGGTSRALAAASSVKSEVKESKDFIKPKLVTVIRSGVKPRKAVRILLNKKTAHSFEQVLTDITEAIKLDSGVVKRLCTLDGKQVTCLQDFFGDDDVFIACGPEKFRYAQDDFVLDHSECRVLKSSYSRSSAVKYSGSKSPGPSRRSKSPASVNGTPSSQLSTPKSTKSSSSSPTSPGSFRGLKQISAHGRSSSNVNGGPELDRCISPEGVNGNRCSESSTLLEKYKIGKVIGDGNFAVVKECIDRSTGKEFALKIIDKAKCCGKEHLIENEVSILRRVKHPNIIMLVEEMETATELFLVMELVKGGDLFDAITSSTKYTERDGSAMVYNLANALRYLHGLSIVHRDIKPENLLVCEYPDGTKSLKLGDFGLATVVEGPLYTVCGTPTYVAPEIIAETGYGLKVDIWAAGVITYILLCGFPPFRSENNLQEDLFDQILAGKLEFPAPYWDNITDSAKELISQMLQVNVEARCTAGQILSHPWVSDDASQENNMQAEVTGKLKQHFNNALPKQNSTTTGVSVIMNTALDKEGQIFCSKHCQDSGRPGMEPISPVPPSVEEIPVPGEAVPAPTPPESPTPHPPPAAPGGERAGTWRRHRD
Conditions: at 0.1 µM.

For assay [3], the target named is T1, Serine/threonine-protein kinase DCLK2 (Homo sapiens). Conditions: at 1 µM.
In assay [4] the target is MAP kinase-activated protein kinase 2 (Homo sapiens) (UniProt P49137). Conditions: at 0.1 µM.
Chain of MAP kinase-activated protein kinase 2 (Homo sapiens) (P49137 whole entry, looked up): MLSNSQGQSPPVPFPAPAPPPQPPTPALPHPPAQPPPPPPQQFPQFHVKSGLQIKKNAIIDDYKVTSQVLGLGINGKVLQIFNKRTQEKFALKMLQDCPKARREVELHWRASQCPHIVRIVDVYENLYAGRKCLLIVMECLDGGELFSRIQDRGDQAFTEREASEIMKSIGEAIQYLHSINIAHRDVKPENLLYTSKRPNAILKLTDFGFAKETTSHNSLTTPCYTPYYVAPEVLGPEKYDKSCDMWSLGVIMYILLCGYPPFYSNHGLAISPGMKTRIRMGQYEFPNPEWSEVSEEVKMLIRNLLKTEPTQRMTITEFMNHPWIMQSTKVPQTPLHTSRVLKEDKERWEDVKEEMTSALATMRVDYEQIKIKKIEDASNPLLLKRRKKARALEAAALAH
Assay [5] shares this target. The note with it: at 1 µM.
Assay [6] addresses MAP kinase-activated protein kinase 3 (Homo sapiens) (UniProt Q16644). Conditions: at 0.1 µM.
The target is the same in assay [7]. Conditions: at 1 µM.
In assay [8] the target is Serine/threonine-protein kinase MARK1 (Homo sapiens) (UniProt Q9P0L2). The note with it: at 0.1 µM.
Chain of Serine/threonine-protein kinase MARK1 (Homo sapiens) (Q9P0L2 whole entry, looked up): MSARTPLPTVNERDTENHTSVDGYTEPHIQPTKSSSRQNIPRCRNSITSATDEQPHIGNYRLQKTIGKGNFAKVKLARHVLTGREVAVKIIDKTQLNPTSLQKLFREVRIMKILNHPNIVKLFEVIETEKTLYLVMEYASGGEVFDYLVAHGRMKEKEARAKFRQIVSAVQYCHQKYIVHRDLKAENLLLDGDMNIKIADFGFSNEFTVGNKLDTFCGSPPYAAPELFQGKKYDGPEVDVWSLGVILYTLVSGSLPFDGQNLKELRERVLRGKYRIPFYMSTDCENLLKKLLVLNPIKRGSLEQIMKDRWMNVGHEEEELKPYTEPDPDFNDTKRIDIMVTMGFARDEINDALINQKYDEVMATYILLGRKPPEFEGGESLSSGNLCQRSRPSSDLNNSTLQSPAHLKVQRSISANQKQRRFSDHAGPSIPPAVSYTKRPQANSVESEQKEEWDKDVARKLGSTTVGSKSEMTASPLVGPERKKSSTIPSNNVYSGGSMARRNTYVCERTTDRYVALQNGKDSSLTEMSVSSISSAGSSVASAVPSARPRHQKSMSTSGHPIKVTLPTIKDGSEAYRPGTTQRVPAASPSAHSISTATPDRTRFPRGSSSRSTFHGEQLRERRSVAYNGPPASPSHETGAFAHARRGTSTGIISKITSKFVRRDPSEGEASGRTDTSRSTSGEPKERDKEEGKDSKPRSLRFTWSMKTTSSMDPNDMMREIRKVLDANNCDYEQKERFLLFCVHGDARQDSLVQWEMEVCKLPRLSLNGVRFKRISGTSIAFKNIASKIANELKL
For assay [9] the target is unchanged. The note with it: at 1 µM.
In assay [10] the target is MAP/microtubule affinity-regulating kinase 3 (Homo sapiens) (UniProt P27448). Conditions: at 0.1 µM.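 Further: mean percent inhibition of MARK3 kinase activity, measured within the GSK PKIS screening panel.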
Chain of MAP/microtubule affinity-regulating kinase 3 (Homo sapiens) (P27448 whole entry, looked up): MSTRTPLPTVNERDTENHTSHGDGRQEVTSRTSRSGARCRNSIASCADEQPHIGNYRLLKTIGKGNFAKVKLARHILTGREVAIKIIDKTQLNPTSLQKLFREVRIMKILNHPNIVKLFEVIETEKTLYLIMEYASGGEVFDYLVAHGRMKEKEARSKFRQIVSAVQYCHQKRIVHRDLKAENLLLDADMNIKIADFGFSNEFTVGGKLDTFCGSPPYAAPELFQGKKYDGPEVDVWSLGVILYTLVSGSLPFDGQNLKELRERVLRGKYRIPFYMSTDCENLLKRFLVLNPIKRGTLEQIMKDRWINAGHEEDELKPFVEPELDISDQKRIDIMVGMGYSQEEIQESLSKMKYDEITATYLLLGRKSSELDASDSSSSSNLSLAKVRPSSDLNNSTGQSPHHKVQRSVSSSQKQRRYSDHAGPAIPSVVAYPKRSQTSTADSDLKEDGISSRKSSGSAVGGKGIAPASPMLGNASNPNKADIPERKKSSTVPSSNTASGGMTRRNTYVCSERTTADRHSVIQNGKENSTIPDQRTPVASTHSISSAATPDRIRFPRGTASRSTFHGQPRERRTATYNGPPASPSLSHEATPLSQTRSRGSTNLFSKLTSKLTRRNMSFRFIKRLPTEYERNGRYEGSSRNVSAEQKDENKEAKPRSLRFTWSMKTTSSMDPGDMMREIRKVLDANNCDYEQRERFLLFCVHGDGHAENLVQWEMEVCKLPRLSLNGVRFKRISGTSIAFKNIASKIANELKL

For orientation: inhibition means the relative decrease from the control value, in per cent.

Chain of MAP kinase-activated protein kinase 3 (Homo sapiens) (Q16644 whole entry, looked up): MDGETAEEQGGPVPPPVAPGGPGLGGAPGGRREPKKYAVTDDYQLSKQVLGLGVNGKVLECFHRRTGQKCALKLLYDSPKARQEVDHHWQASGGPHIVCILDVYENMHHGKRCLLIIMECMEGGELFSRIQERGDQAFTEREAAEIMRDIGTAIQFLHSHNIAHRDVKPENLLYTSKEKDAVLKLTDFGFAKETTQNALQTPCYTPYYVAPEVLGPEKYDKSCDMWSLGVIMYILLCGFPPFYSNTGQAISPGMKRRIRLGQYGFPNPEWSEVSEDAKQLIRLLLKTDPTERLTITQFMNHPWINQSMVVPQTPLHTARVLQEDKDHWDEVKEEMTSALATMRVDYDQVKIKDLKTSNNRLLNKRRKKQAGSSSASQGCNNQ
Chain of Death-associated protein kinase 1 (Homo sapiens) (P53355 whole entry, looked up): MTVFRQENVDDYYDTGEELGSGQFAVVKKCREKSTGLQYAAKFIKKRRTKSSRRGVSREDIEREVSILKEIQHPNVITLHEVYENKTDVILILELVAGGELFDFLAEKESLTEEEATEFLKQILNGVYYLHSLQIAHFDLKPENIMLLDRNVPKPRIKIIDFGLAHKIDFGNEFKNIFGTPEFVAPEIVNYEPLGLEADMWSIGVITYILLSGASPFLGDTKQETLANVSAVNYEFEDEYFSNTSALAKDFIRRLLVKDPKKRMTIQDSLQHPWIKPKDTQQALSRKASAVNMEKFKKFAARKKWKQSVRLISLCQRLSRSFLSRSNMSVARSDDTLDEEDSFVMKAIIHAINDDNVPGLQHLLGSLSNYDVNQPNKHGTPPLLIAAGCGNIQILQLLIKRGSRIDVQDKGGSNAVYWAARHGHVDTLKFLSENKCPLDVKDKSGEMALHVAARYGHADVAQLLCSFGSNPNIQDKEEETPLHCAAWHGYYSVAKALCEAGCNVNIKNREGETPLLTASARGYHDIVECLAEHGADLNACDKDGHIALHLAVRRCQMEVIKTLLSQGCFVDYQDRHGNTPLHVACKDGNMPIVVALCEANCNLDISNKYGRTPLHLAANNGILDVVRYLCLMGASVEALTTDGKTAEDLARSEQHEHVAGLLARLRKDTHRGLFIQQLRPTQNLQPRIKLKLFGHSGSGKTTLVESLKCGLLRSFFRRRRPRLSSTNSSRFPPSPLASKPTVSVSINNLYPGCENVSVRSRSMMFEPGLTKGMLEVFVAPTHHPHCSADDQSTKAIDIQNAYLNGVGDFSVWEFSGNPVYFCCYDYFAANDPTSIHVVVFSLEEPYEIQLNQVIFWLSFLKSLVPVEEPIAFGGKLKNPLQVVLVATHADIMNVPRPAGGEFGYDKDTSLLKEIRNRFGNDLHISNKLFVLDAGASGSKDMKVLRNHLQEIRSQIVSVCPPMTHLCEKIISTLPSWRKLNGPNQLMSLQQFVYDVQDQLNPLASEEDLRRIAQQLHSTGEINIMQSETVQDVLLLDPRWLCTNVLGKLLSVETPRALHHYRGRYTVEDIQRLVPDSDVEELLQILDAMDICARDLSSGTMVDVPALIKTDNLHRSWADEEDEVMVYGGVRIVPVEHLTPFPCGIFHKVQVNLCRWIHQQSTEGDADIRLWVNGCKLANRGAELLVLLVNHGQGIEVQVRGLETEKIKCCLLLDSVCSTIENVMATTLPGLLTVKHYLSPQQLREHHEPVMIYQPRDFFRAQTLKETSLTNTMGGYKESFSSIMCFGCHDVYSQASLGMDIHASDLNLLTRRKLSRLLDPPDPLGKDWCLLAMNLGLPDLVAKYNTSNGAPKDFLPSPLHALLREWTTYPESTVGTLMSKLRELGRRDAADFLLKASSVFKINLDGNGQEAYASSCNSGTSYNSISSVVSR

For the compound `Fc1ccc(-c2ncn(C3CCNCC3)c2-c2ccnc(Oc3ccc(F)c(F)c3)n2)cc1`, the inhibition in assay [1] is 2.08%; in [2], -3.27%; in [3], -1.37%; in assay [4] it was 1.11%; in assay [5], 0.66%; in assay [6], 18.5%. In addition, the inhibition in [7] was 31.3%; in [8], 2.93%; in [9] it was 4.99%; in [10], 3.47%.
Regarding `Fc1ccc(-c2ncn(C3CCNCC3)c2-c2ccnc(Oc3ccc(Oc4ccccc4)cc3)n2)cc1`, the inhibition in assay [1] is 13.2%; in [2], -0.37%; in assay [3] it was 2.31%; in [4], 5.15%; in assay [5], 7.84%; in [6], 37.5%. Besides, the inhibition in assay [7] is 46.2%; in assay [8] it was 2.1%; in [9] it was 4.13%; in assay [10], 2.76%.
`O=C1NC(=O)C(c2cccc(Cl)c2)=C1Nc1ccc(Cl)c(C(=O)O)c1`: the inhibition is 3.41% in [1]; 0.79% in assay [2]; -4.18% in assay [3]; 1.73% in assay [4]; 1.21% in assay [5]; 2.96% in assay [6]. Moreover, the inhibition is 3.57% in assay [7], 2.35% in assay [8], 3.49% in [9] and 3.32% in assay [10].
Take `COc1cc2ncn(-c3cc(OCc4cccs4)c(C(N)=O)s3)c2cc1OC`: the inhibition in [1] is -2.56%; in assay [2] it was -9.99%; in [3], -0.46%; in assay [4], 0.78%; in [5] it was 1.78%; in [6] it was 1.75%. Further, the inhibition in assay [7] turned out to be 2.97%; in [8] it was 2.63%; in assay [9] it was 15.8%; in assay [10] it was 3.86%.
As to `COc1cc2ncn(-c3cc(OCCc4ccccc4)c(C(N)=O)s3)c2cc1OC`, the inhibition in [1] was found to be 1.51%; in assay [2] it was 0.43%; in assay [3], 0.05%; in assay [4], 0.61%; in [5], 1.03%; in assay [6], 2.1%. Further, the inhibition is 4.28% in assay [7], 3.11% in [8], 3.45% in assay [9] and 3.88% in [10].
For the compound `NS(=O)(=O)c1ccc(Nc2cc(-c3ccc(O)c(F)c3)n[nH]2)cc1`, the inhibition was -3.49% in [1]; 2.54% in assay [2]; -2.22% in assay [3]; -1.97% in assay [4]; -1.79% in [5]; -0.95% in assay [6]. Further, the inhibition in assay [7] is -0.99%; in [8], 0.41%; in assay [9] it was 8.64%; in assay [10] it was 0.26%.
`CN1CCN(CCCNc2nc3ccc(Oc4ccc(NC(=O)Nc5cc(C(F)(F)F)ccc5F)cc4)cc3[nH]2)CC1`: the inhibition in [1] is -0.71%; in assay [2], -6.99%; in assay [3], -0.8%; in assay [4], -0.45%; in assay [5], -0.49%; in assay [6] it was 3.34%. Further, the inhibition in assay [7] was 18.3%; in [8], 0.78%; in assay [9], 0.66%; in assay [10], 5.08%.
For the compound `Fc1ccc(-c2nc3n(c2-c2ccncc2)CCS3)cc1`, the inhibition in [1] is 2.21%; in assay [2], -0.75%; in assay [3], -3.53%; in [4], 0.87%; in assay [5], 0.79%; in assay [6], 8.6%. Moreover, the inhibition turned out to be 19.8% in assay [7], 4.51% in [8], 4.67% in [9] and 3.87% in assay [10].
On to `CS(=O)(=O)CCNCc1cc(-c2cc3c(Nc4ccc(OCc5cccc(F)c5)c(Cl)c4)ncnc3s2)cs1`, for which the inhibition was -0.04% in [1]; 0.09% in [2]; 1.12% in assay [3]; 2.75% in [4]; 3.42% in [5]; 3.37% in assay [6]. Also, the inhibition is 4.64% in assay [7], -0.03% in assay [8], 3.02% in assay [9] and 0.84% in assay [10].
On to `CN(C)c1ccc2c(c1)/C(=C/Nc1ccc(S(N)(=O)=O)cc1)C(=O)N2`, for which the inhibition in [1] amounted to 1.27%; in assay [2] it was 1.9%; in [3], 5.58%; in [4], 0.97%; in assay [5], 1.33%; in assay [6], 0.95%. In addition, the inhibition in assay [7] is -0.05%; in assay [8], 6.96%; in assay [9] it was 36.4%; in assay [10] it was 6.41%.
For the compound `C#Cc1cccc(Nc2ncnc3ccc(OCCCCNCCS(C)(=O)=O)cc23)c1`, the inhibition in assay [1] was 2.74%; in [2] it was -0.45%; in [3], -4.44%; in assay [4] it was 2.15%; in assay [5], 1.98%; in [6] it was 4.84%. The inhibition in assay [7] amounted to 4.44%; in assay [8], 5.11%; in assay [9] it was 8.02%; in [10], 5.17%.
On to `c1ccc(-c2n[nH]cc2-c2ccnc(-c3ccc(OCCN4CCOCC4)cc3)c2)nc1`, for which the inhibition was found to be 1.17% in assay [1]; 4.23% in [2]; 4.29% in [3]; 0.95% in assay [4]; 0.98% in assay [5]; 0.91% in assay [6]. In addition, the inhibition in [7] stood at 8%; in [8], 4.58%; in [9], 4.86%; in assay [10], 7.18%.
`O=C(Nc1n[nH]c2nc(-c3ccc(O)cc3)c(Br)cc12)C1CC1`: the inhibition in assay [1] came out at 3.27%; in assay [2], 0.9%; in assay [3] it was 3.55%; in assay [4], 2.43%; in assay [5] it was 2.69%; in assay [6], 4.49%. The inhibition was 5.6% in assay [7], 3.94% in assay [8], 9.58% in [9] and 3.96% in assay [10].
Take `CCc1ccc(Oc2nccc(-c3c(-c4ccc(F)cc4)ncn3C3CCNCC3)n2)cc1`: the inhibition in assay [1] is 4.64%; in [2], -0.57%; in [3], 1.55%; in [4], 1.96%; in assay [5] it was 3.67%; in assay [6] it was 36.5%. Moreover, the inhibition in assay [7] is 37.5%; in assay [8] it was 3.13%; in [9], 7.96%; in assay [10], 3.13%.
`NCc1ccc(-n2c(-c3nonc3N)nc3cnccc32)cc1`: the inhibition is 9.98% in [1]; -0.49% in assay [2]; 2.47% in assay [3]; 1.78% in assay [4]; 1.8% in assay [5]; 4.33% in assay [6]. For the same compound, the inhibition in assay [7] came out at 4.65%; in assay [8], 6.36%; in assay [9], 23.2%; in assay [10], 5.76%.
For `O=C(Nc1ccc(Oc2ccc3[nH]c(NC(=O)c4ccccc4)nc3c2)cc1)Nc1cc(C(F)(F)F)ccc1F`, the inhibition in [1] is 5.19%; in assay [2] it was -1.34%; in assay [3], -0.03%; in assay [4], 1.97%; in assay [5] it was 1.81%; in assay [6] it was 4.88%. Further, the inhibition in assay [7] is 16.7%; in assay [8], 2.51%; in assay [9], 5.14%; in assay [10], 3.79%.
Take `NS(=O)(=O)c1ccc(N/N=C2\C(=O)Nc3ccc(-c4cnco4)cc32)cc1`: the inhibition is -3.71% in [1]; -5.27% in [2]; -2.47% in assay [3]; -0.59% in [4]; 0.18% in assay [5]; -0.18% in assay [6]. The inhibition in [7] is -0.48%; in assay [8], 2.3%; in [9], 15.6%; in assay [10] it was 2.61%.

Values taken from ChEMBL document CHEMBL1961873, “Compounds: GSK PKIS; Assays: Nanosyn kinase panel” (2012).
